Among the data in PubChem BioAssay are inhibition values, retold here.

Unmarked numbers belong to inactive results. The rule behind the calls is not given here. Where a SMILES comes first, the peptide text is derived from it. The star is where a group is joined. Boc = CC(C)(C)OC(=O)*

What is called inhibition is the change of the read-out against control, counted positive when it falls.

In this test the target is Pantothenate synthetase (Mycobacterium tuberculosis (strain ATCC 25618 / H37Rv)) (UniProt P9WIL5). In words: Recombinant Mtb pantothenate synthetase (PanC) inhibitors, coupled enzyme, confirmatory (AID 375).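 Note: 0% = full reaction with vehicle and 100% = no enzyme background.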 The following applies: coupled enzyme assay; at 10 µM, active compounds read high.
Sequence of Pantothenate synthetase (Mycobacterium tuberculosis (strain ATCC 25618 / H37Rv)) (P9WIL5 whole entry, looked up): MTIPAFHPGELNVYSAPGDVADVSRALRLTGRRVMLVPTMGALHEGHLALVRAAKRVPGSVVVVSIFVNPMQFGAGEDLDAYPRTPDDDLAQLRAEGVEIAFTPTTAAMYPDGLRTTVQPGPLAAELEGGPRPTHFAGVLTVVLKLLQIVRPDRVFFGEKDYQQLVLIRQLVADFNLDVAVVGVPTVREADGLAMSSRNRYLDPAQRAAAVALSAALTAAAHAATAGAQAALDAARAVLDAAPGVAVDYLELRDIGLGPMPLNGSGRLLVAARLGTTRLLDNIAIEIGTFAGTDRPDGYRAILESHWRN
In the case of `COCc1cc(C)nc(Nc2ccc(C)cc2C)c1C#N`, the inhibition is 0%. `CN(C)c1oc(-c2ccccc2F)nc1C#N`: the inhibition was 1%.

Regarding `Cc1cc(C)nc(NS(=O)(=O)c2ccc(N)cc2)n1`, the inhibition was 0%.

For the compound `Cc1ccc(C(=O)CCC2CCCC2=O)cc1` (stereo not given), the inhibition was 0%.

On to `O=C1c2cccnc2C(O)N1Cc1ccc(F)cc1` (stereo not given), for which the inhibition is 9%. For the compound `O=C(CSc1nc(-c2ccc(F)cc2)cs1)N1CCOCC1`, the inhibition was 0%. For `CCOc1ccc(CCNC(=O)CCc2nc(-c3ccc(OC)cc3)no2)cc1OCC` the value was 0%.

In the case of `CSc1cccc(NC(=O)CN(C)S(=O)(=O)c2ccccc2)c1`, the inhibition is 0%. For `Cc1ccc(S(=O)(=O)N(CC(=O)N2CCOCC2)CC(=O)N2CCOCC2)cc1` the value was 0%. The same measure for `CCOc1ccccc1C1N(c2ccc(F)cc2)C(=O)C2CCCN21` (stereo not given): 2%; for `CN(C)c1ccc(C2C3=C(CCCC3=O)OC3=C2C(=O)CCC3)cc1`: 0%; for `CCOC(=O)Nc1nnc(-c2ccccc2OC)s1`: 0%.

For `CN(C)C(=O)C12CCC(C)(c3nc4ccccc4nc31)C2(C)C` (stereo not given), the inhibition was 4%.

For the compound `COc1ccc(CC(=O)NCc2cccs2)cc1`, the inhibition was 3%. For `COc1ccc(N2CCN(Cc3nc4ccccc4c(=O)[nH]3)CC2)cc1` the value was 0%; for `CC(=O)NCCc1nc2ccccc2[nH]1`, 0%. Regarding `COC(=O)CCCCCNc1ccc(C(=O)OC)cc1N`, the inhibition is 0%. `CC1CCN(C(=O)CCNS(=O)(=O)c2ccccc2)CC1`: the inhibition is 3%.

Turning to `Cc1ccc(NC(=O)C2CCCN(S(=O)(=O)c3cnc[nH]3)C2)cc1F` (stereo not given), the inhibition was 0%. Regarding `CCOCC(=O)Nc1ccc(S(=O)(=O)N2CCOCC2)cc1`, the inhibition was 0%. With `CC(C)(C)OC(=O)N1CCCC1C(=O)N1CCCC1C(=O)N1CCCC1C(=O)O` (stereo not drawn) (Boc-Pro-Pro-Pro-OH; configuration not given here), the inhibition was 3%. The same measure for `CC(=O)c1cccc(NC(=O)NCc2ccccn2)c1`: 2%; for `O=C(CNCCC1=CCCCC1)Nc1ccccc1N1CCCCC1`: 0%; for `C1CCN=C(Nc2nc3c(s2)CCCC3)CC1`: 3%. For `CCOC(=O)c1ccc(N2Cc3cc(C)c(C)cc3C2)cc1O` the value was 2%; for `Nc1nc(N2CCCCC2)nc(N(c2ccccc2)c2ccccc2)n1`, 3%; for `COc1cc(NS(=O)(=O)c2cccc3nsnc23)c(C(=O)O)cc1OC`, 0%. For `Cc1nc(CCNC(=O)c2ccccc2)cs1`, the inhibition was 0%. Take `CCc1ccc(N2CC(C(=O)OCC(=O)Nc3cc(C)on3)CC2=O)cc1` (stereo not given): the inhibition was 0%. For `O=C(CCS(=O)(=O)c1cc(Br)cc2c1N(C(=O)C1CC1)CC2)NCC1CCCO1` (stereo not given), the inhibition is 0%. Turning to `CN(CCO)CC(O)Cn1cnc2c1c(=O)n(C)c(=O)n2C` (stereo not given) (tested in a mixture with another compound), the inhibition is 0%. Take `CNC(=O)c1ccsc1NC(=O)c1ccccc1`: the inhibition is 4%.

As to `O=C(c1cc(-c2cccs2)on1)N1CCc2ccccc2C1`, the inhibition is 2%. The same measure for `O=C(CCNS(=O)(=O)c1ccc(Br)s1)N1CCCCC1`: 0%; for `CCCCC(CC)Cn1c2nc3ccccc3nc2c2c(=N)oc(C)nc21` (stereo not given): 7%; for `Cc1ccc(S(=O)(=O)N2CCCC2C(=O)n2nc(C)cc2C)cc1` (stereo not given): 0%. As for `CCOc1ccc(C(=O)Nc2ccc(N3CCN(C)CC3)cc2)cc1Br`, the inhibition was 0%.

As to `CCN(CC)CCCC1(CN)OCCc2ccccc21` (stereo not given), the inhibition was 0%. For `Cc1ccc(-n2nnnc2SCC(=O)c2cc(C)n(CC3CCCO3)c2C)cc1` (stereo not given) the value was 0%.

Take `Cc1cc2ncn(N)c2cc1C`: the inhibition is 9%.
